# Laboratory results published in PubChem BioAssay (NCATS).
# Several values for one entry are separate records, joined by “and”; a condition that tells them apart may be missing. Equal entries are not always repeated. Records with an inconclusive call do not appear. Entries that show only a call come without a potency. Unmarked numbers belong to inactive results. Activity calls are given as the source filed them. The call rests on the fitted dose curve; in most records, active means well fitted curve in the direction sought with a large enough effect; inconclusive means small, poorly fitted or top-dose-only effect, or another doubt; inactive means no such curve, though single readings can be large; an effect the other way counts as inactive or inconclusive. *1 amine or outer side, *2 acyl side, *3 side chain or, on linkers, in order; H or OH if unused. Where a SMILES comes first, the peptide text is derived from it. Bridges are numbered along the chain shown (N, C = ends). Roman numbers before positions name the chains, in order. [ ]: non-standard residue; d: D form. ξ: configuration not given here. Actinocin(9to1) = Cc1c2oc3c(C)ccc(C(=O)[*:1])c3nc-2c(C(=O)[*:2])c(N)c1=O; ξNMeV = CNC(C(=O)O)C(C)C; ξV = CC(C)C(N)C(=O)O; Sar = CNCC(=O)O
# Assays:
# [1] = tested on: Zika virus NS2B-NS3 protease (linked); test: 384 well plate NINDS AMC confirmatory qHTS for Zika virus inhibitors (AID 1347163); further: nearly all actives have a fitted effect of over 50% in size; further: potency means the concentration at half of the fitted maximal effect;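 on activity change, negative = inhibition: linked protease at 5 30 or 60 nM final depending on run; fluorescence of AMC released from Ac-VKTGKR-AMC peptide cleaved by the protease; top concentration of the series differs between compounds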
# Summary of the method: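 Linked NS2B-NS3 protease (final 5 nM, 30 nM or 60 nM) was preincubated with compounds (final up to 1 mM) for ~15 minutes. Ac-VKTGKR-AMC substrate (final 30 microM) then reacted for 25 minutes at room temperature in the dark. Fluorescence (ex 355/em 460 nm) was normalized to no-enzyme and no-inhibitor controls.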
# [2] = tested on: Zika virus NS2B-NS3 protease (linked construct); test: 384 well plate NINDS Rhodamine confirmatory qHTS for Zika virus inhibitors (AID 1347164); further: nearly all actives have a fitted effect of over 65% in size; further: potency means the concentration at half of the fitted maximal effect; on activity change, negative = inhibition: top concentration of the series differs between compounds
# Summary of the method: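 Cleavage of Ac-LKRR-Rhodamine 110 (10 microM final) by linked protease (final 5, 30 or 60 nM) was followed as fluorescence at 485/538 nm after 25 min, room temperature, dark. Compounds preincubated ~15 min.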
# [3] = Vero cells viability qHTS for Zika virus inhibitors (AID 1347167)
# Summary of the method: (§1)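 Compounds were tested in concentration series on cells grown in DMEM containing 4% FBS. After 24 to 48 hours, cellular ATP was measured by luminescence with CellTiter Glo.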
# [4] = HepG2 cells viability qHTS for Zika virus inhibitors (AID 1347168)
# Summary of the method: as §1
# [5] = Tertiary RLuc qRT-PCR qHTS assay for Zika virus inhibitors (AID 1347169); further: nearly all actives have a fitted effect of over 55% in size; further: potency means the concentration at half of the fitted maximal effect; on activity change, negative = inhibition: top concentration of the series differs between compounds
# Summary of the method: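 Inhibition of ZIKV-RLuc replication in Vero cells, read as Renilla luminescence 1-1.5 hrs after live-cell substrate addition, following 48-72 hrs infection at MOI 1-2 in presence of compound.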
# [6] = OV-KATE Cancer Cell Toxicity qHTS against the NCATS CANVASS Library (AID 1347345)
# Summary of the method: (§2)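 Step one: seed 1000 cells per well. Step two: incubate 4 h. Step three: add test compounds in 11 concentrations. Step four: culture 72 h, then add CellTiter-Glo and record luminescence after 15min.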
# [7] = HPAF-II Cancer Cell Toxicity qHTS against the NCATS CANVASS Library (AID 1347346); further: nearly all actives have a fitted effect of over 55% in size; further: potency means the concentration at half of the fitted maximal effect; on activity change, negative = cytotoxicity: series mostly up to about 38 µM
# Summary of the method: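 Luminescence from CellTiter-Glo, added after 72 h compound exposure and a 15 min room-temperature incubation, served as the viability readout. HPAF-II cells (1000/well) received an 11-point concentration series.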
# [8] = OV-SAHO Cancer Cell Toxicity qHTS against the NCATS CANVASS Library (AID 1347348); further: series mostly up to about 38 µM; nearly all actives have a fitted effect of over 55% in size
# Summary of the method: as §2
# [9] = SW1088 Cancer Cell Toxicity qHTS against the NCATS CANVASS Library (AID 1347350); conditions: outcome: dose series up to 38.3 µM; further: nearly all actives have a fitted effect of over 75% in size; on activity change, negative = cytotoxicity: series mostly up to about 38 µM
# Summary of the method: as §2
# [10] = U-118MG Cancer Cell Toxicity qHTS against the NCATS CANVASS Library (AID 1347351); further: series mostly up to about 38 µM
# Summary of the method: as §2
# [11] = COV-362 Cancer Cell Toxicity qHTS against the NCATS CANVASS Library (AID 1347352); further: series mostly up to about 38 µM
# Summary of the method: (§3)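 Luminescent ATP read-out (CellTiter-Glo, 15min at room temperature) measures survival after cells face an 11-point compound series for 72 hours at 37 degrees C/5% CO2.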
# [12] = A2780 Cisplatin Sensitive Ovarian Cancer Cell Toxicity qHTS against the NCATS CANVASS Library (AID 1347353); conditions: outcome: dose series up to 46.1 µM; further: nearly all actives have a fitted effect of over 60% in size; on activity change, negative = cytotoxicity: series mostly up to about 46 µM
# Summary of the method: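 Luminescent ATP content (ATPLite, 10 min at room temperature) served as the read-out after cells had been exposed to compounds for 72 hours at 37 °C. Dosing followed an 11-point concentration series.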
# [13] = UWB1.289-WTBRCA1 Cancer Cell Toxicity qHTS against the NCATS CANVASS Library (AID 1347354)
# Summary of the method: as §3
# [14] = HEK-293 Cancer Cell Toxicity qHTS against the NCATS CANVASS Library (AID 1347355); conditions: outcome: dose series up to 46.1 µM; further: series mostly up to about 46 µM; nearly all actives have a fitted effect of over 65% in size
# Summary of the method: as §3
# [15] = HPAF-II 24hr Apoptosis Induction qHTS against the NCATS CANVASS Library (AID 1347356)
# Summary of the method: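 Luminescent caspase-3/7 signal (DEVD substrate, Caspase-Glo) served as read-out, taken 15 min after reagent addition to HPAF-II cells exposed 24 h to compounds.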
# [16] = HEK293 18hr Apoptosis Induction qHTS against the NCATS CANVASS Library (AID 1347357)
# Summary of the method: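 Natural products applied to HEK293 for 18 hr; Caspase-Glo 3/7 readout.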
# [17] = HPAF-II 12hr Apoptosis Induction qHTS against the NCATS CANVASS Library (AID 1347358)
# Summary of the method: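 500 HPAF-II cells/well; cmpds 11-pt; 12 hr, 37 degrees C/5% CO2; Caspase-Glo 3/7 added, 15 min RT dark; luminescence read. Doxorubicin titration as control.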
# [18] = HEK293 24hr Apoptosis Induction qHTS against the NCATS CANVASS Library (AID 1347359)
# Summary of the method: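 Caspase-3/7 activation measured as luminescence from the DEVD-based Caspase-Glo reagent, 15 min at room temperature, following 24-hour compound treatment of HEK293 cells.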
# [19] = target: Lysine-specific demethylase 5B (Homo sapiens) (UniProt Q9UGL1); test: Optimization screen for KDM5B Histone Demethylases FDH coupled qHTS against the LOPAC library (AID 1347166)
# Summary of the method: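 KDM5BDeltaAP (200nM final) preincubated 10 min with compound, then 12.5uM H3K4Me3, 25uM a-ketoglutarate, ascorbate, Fe(II), NAD+ and FDH added; 50mM HEPES pH 7.5, 0.01% Tween-20. NADH fluorescence (340/450 nm) change over 30 min, room temperature.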
# [20] = UWB1.289 Cancer Cell Toxicity qHTS against the NCATS CANVASS Library (AID 1347347); further: series mostly up to about 38 µM; nearly all actives have a fitted effect of over 60% in size
# Summary of the method: as §2
# Chain of Lysine-specific demethylase 5B (Homo sapiens) (Q9UGL1 whole entry, looked up): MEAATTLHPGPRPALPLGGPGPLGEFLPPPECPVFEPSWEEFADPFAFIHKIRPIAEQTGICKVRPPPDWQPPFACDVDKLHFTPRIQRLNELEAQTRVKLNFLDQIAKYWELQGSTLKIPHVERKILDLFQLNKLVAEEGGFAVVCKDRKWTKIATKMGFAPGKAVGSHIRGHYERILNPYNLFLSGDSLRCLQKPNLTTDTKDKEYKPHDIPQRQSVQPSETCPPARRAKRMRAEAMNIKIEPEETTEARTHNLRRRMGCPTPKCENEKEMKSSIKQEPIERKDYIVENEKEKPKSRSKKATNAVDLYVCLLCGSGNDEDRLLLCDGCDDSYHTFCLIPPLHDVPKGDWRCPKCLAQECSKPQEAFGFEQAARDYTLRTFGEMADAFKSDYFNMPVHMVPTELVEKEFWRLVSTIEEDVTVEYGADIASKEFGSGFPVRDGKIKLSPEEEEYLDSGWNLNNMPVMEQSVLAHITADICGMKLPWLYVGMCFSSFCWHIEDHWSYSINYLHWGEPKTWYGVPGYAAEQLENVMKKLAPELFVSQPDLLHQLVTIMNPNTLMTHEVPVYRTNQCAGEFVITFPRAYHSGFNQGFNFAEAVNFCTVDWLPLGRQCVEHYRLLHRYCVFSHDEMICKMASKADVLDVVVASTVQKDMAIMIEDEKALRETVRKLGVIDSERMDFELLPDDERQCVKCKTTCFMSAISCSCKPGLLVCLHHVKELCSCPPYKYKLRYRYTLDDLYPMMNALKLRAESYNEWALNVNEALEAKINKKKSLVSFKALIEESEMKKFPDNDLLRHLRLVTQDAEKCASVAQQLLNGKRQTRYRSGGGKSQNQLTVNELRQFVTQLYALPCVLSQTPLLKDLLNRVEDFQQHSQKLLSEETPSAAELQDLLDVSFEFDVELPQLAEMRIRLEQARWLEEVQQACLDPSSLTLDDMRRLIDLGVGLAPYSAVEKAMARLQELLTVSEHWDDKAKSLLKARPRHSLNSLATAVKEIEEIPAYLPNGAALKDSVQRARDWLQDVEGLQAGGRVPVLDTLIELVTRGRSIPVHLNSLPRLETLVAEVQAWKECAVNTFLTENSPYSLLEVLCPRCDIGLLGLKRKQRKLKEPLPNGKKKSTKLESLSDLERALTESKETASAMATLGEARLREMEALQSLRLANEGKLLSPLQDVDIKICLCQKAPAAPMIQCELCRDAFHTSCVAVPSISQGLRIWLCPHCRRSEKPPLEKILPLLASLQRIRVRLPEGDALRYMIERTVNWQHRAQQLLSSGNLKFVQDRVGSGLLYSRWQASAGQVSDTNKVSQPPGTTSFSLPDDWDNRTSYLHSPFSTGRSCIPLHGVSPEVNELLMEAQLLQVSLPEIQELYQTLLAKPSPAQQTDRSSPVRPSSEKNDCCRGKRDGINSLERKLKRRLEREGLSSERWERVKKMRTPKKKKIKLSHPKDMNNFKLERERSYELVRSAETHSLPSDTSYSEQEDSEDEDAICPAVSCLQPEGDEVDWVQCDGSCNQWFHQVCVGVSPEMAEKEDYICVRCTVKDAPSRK
structure (smiles),measurement,setting,value
N#CC1C(=O)Nc2scc(-c3ccc(-c4ccccc4O)cc3)c2C1=O (centres undefined),Potency,[1],6.31 µM (active)
same,Potency,[2],12.6 µM (active)
same,outcome,[3],inactive
same,outcome,[4],inactive
O=S(=O)(O)c1cc(O)c2c(N=Nc3ccc(Nc4ccccc4)c4c(S(=O)(=O)O)cccc34)cc(S(=O)(=O)O)cc2c1,Potency,[1],12.6 µM (active)
same,Potency,[2],6.31 µM (active)
same,"activity change, negative = inhibition",[5],-4.11% [at 1.74 µM]
CC1C/C=C/C=C\CCCCC(O)C/C=C/C(=O)O1 (centres undefined),Potency,[5],inactive
CC1(C)CCC(C)(C)c2cc3c(cc21)Sc1ccccc1N=C3c1ccc(C(=O)O)cc1,Potency,[1],8.91 µM (active)
same,Potency,[2],4.47 µM (active)
same,outcome,[3],inactive
same,outcome,[4],inactive
C/C=C/C=C/C(CC(=O)O)Nc1ccc(C=O)cc1 (centres undefined),outcome,[6],inactive
same,Potency,[7],3.75 µM (active)
same,outcome,[8],inactive
same,outcome,[9],inactive
same,outcome,[10],inactive
same,outcome,[11],inactive
same,outcome,[12],inactive
same,outcome,[13],inactive
same,outcome,[14],inactive
same,outcome,[15],inactive
same,outcome,[16],inactive
same,outcome,[17],inactive
same,outcome,[18],inactive
"Cc1c2oc3c(C)ccc(C(=O)N[C@@H]4C(=O)NC(C(C)C)C(=O)N5CCC[C@H]5C(=O)N(C)CC(=O)N(C)C(C(C)C)C(=O)O[C@@H]4C)c3nc-2c(C(=O)N[C@@H]2C(=O)NC(C(C)C)C(=O)N3CCC[C@H]3C(=O)N(C)CC(=O)N(C)C(C(C)C)C(=O)O[C@@H]2C)c(N)c1=O (some centres undefined) (I: T[ξV]P[Sar][ξNMeV] / II: T[ξV]P[Sar][ξNMeV]; ester I:1-I:C, II:1-II:C; linker I:N-II:N via Actinocin(9to1))",outcome,[3],inactive
same,outcome,[4],inactive
same,Potency,[5],0.208 µM (active)
NCc1ccc(OCCCc2sc(-c3ccc4c(c3)/C(=N/Nc3nc5ccccc5s3)CCC4)nc2C(=O)O)cc1,Potency,[5],inactive
O=C(/C=C/c1c(C(=O)O)[nH]c2cc(Cl)cc(Cl)c12)Nc1ccccc1,Potency,[1],1.12 µM (active)
same,Potency,[2],8.91 µM (active)
same,outcome,[3],inactive
same,outcome,[4],inactive
same,Potency,[5],inactive
O=C(O)c1cc(O)c2cccc(O)c2c1O[C@@H]1O[C@H](CO)[C@@H](O)[C@H](O)[C@H]1O,Potency,[1],inactive
same,Potency,[2],2.82 µM (active)
same,outcome,[3],inactive
same,outcome,[4],inactive
same,Potency,[5],inactive
CC(=O)O[C@@H]1C[C@]2(C)[C@@]3(CCC4[C@@]5(C)CC[C@H](O[C@@H]6O[C@H](C(=O)O)[C@@H](O)[C@H](O[C@@H]7O[C@H](CO)[C@H](O)[C@H](O)[C@H]7O[C@@H]7O[C@@H](C)[C@H](O)[C@@H](O)[C@H]7O[C@@H]7OC[C@](O)(CO)[C@H]7O)[C@H]6O[C@@H]6O[C@H](CO)[C@H](O)[C@H](O)[C@H]6O)C(C)(C)C5CC[C@]42C)O[C@@H](O)[C@]12C3CC(C)(C)[C@@H](OC(=O)/C=C/c1ccc(O)c(O)c1)[C@@H]2OC(=O)/C=C/c1ccccc1 (some centres undefined),"activity change, negative = cytotoxicity",[3],-1.71% [at 8.96 µM]
same,"activity change, negative = cytotoxicity",[4],0.159% [at 8.96 µM]
O=C(O)c1ccc(CCCc2ccc(OCCc3ccc(F)cc3)cc2)o1,Potency,[1],5.01 µM (active)
same,Potency,[2],inactive
same,outcome,[3],inactive
same,outcome,[4],inactive
CC(=O)c1c(C)cc(O)cc1O[C@@H]1O[C@H](CO)[C@@H](O)[C@H](O)[C@H]1O,Potency,[5],inactive
Nc1c(N=Nc2ccc(-c3ccc(N=Nc4cc(S(=O)(=O)O)c5ccccc5c4N)cc3)cc2)cc(S(=O)(=O)O)c2ccccc12,Potency,[2],7.08 µM (active)
CCCCS(=O)(=O)Nc1ncnc(OCCOc2ncc(Br)cn2)c1-c1ccc(Br)cc1,Potency,[5],inactive
CN1Cc2c(N)cccc2C(c2ccccc2)C1 (centres undefined),outcome,[19],inactive
CC1=C2C(=O)O[C@@H](c3ccoc3)[C@]2(C)CCC1,outcome,[6],inactive
same,Potency,[7],inactive
same,outcome,[20],inactive
same,outcome,[8],inactive
same,outcome,[9],inactive
same,outcome,[10],inactive
same,outcome,[11],inactive
same,outcome,[12],inactive
same,outcome,[13],inactive
same,outcome,[14],inactive
same,outcome,[15],inactive
same,outcome,[16],inactive
same,outcome,[17],inactive
same,outcome,[18],inactive
CC1(C)CC[C@]2(C(=O)O[C@@H]3O[C@H](CO)[C@@H](O)[C@H](O)[C@H]3O)CC[C@]3(C)C(=CCC4[C@@]5(C)C[C@@H](O)[C@H](O)[C@@](C)(CO)C5CC[C@]43C)C2C1 (some centres undefined),Potency,[5],inactive
CC(C)(O)/C=C1/C(=O)C(C)(C)C(=O)C(C)(C)C1(O)O[C@@H]1O[C@H](COC(=O)c2cc(O)c(O)c(O)c2)[C@@H](O)[C@H](O)[C@H]1O (some centres undefined),Potency,[5],inactive
O=S(=O)(O)c1ccc2c(N=Nc3ccc(S(=O)(=O)O)c4ccccc34)c(O)c(S(=O)(=O)O)cc2c1,Potency,[1],63.1 µM (active) and 79.4 µM (active)
same,Potency,[2],15.8 µM (active) and 12.6 µM (active)
same,Potency,[5],inactive
C=C1CC23CCC4[C@@](C)(CCC[C@@]4(C)C(=O)O)C2CCC1C3 (some centres undefined),Potency,[5],inactive
Cc1nn(C)c(COc2ccc(N3CCN(S(=O)(=O)N(C)C)CC3)cc2)c1-c1cccc2c(CCCOc3cccc4ccccc34)c(C(=O)O)n(CCN3CCOCC3)c12,Potency,[5],inactive
CCOc1ccc(-c2ccc(Cn3c(CC(C)(C)C(=O)O)c(SC(C)(C)C)c4cc(OCc5ccc(C)cn5)ccc43)cc2)cn1,Potency,[2],inactive
same,outcome,[3],inactive
same,outcome,[4],inactive
same,Potency,[5],5.23 µM (active)
COc1cccc(-n2nc(C(=O)O)cc2-c2ccc(C3CCCCC3)c(Cl)c2)c1,Potency,[2],5.01 µM (active)
same,outcome,[3],inactive
same,outcome,[4],inactive
same,Potency,[5],18.6 µM (active)
O=C(O)c1cnn(-c2nc3cc(OC(F)(F)F)c(Cl)cc3[nH]2)c1,Potency,[2],0.794 µM (active)
same,outcome,[3],inactive
same,outcome,[4],inactive
CCOc1c2c(c(OCC)c3ccccc13)C(=O)N(c1ccc(CC(=O)NS(=O)(=O)c3ccccc3)cc1)C2,Potency,[1],inactive
same,Potency,[2],inactive
same,outcome,[3],inactive
same,outcome,[4],inactive
CC(C)C1=CCC(C)(O)C(OC2OC(CO)C(O)C(O)C2O)C1 (centres undefined),Potency,[2],5.62 µM (active)
same,outcome,[3],inactive
same,outcome,[4],inactive
same,Potency,[5],inactive
OC[C@H]1O[C@@H](Oc2ccc(O)c3cccc(O)c23)[C@H](O)[C@@H](O)[C@@H]1O,Potency,[5],inactive
CC(C)c1cc2c(c(O)c1O[C@@H]1O[C@H](CO)[C@@H](O)[C@H](O)[C@H]1O)CC1(O)CCC(O)C(C)(C)C1CC2 (some centres undefined),outcome,[3],inactive
same,outcome,[4],inactive
same,Potency,[5],inactive
CC(C)C(=O)c1cn(CC(=O)COc2ccc(Oc3ccccc3)cc2)c2ccc(C(=O)O)cc12,Potency,[1],44.7 µM (active)
same,Potency,[2],inactive
same,outcome,[3],inactive
same,outcome,[4],inactive
same,Potency,[5],18.6 µM (active)
CC12CCC3C(C)(C)C(O)CCC3(C)C1Cc1c(oc(C(=O)O)cc1=O)O2 (centres undefined),Potency,[5],inactive
CC(C)(O)C1CC=C(C(=O)OCC2OC(Oc3c(O)cc(C(=O)O)cc3O)C(O)C(O)C2O)CC1 (centres undefined),outcome,[3],inactive
same,outcome,[4],inactive
same,Potency,[5],inactive
CC(C)N=c1cc2n(-c3ccc(Cl)cc3)c3ccccc3nc-2cc1Nc1ccc(Cl)cc1,Potency,[2],inactive
same,outcome,[3],inactive
